Test results published in PubChem BioAssay.
Calls of active or inactive are those of the source.

Test: basal CRE-LacZ reporter activity in PC12 – cell-based, unstimulated, primary screen (AID 1145)
Details: no forskolin, luminescence, 4.5 h, higher = more signal, called active from +8 up or from −8 down

z-score, inactive:
CC#CCOCCC=C1c2ccccc2[C@@H](OC)[C@@H]1C 1.42, CCOC(=O)[C@H](CC(C)C)NC(=O)CCC1CC(OC(=O)NCc2ccc3c(c2)OCO3)CC2(CCCC(COC(=O)NCCOc3ccccc3)O2)O1 (some centres not stated) 0.293, CON=C(C)CCN1CCCCc2nc(C)c(C)cc21 0.397, C=CC[C@@H]1C=C[C@H](ON=CC[C@@H]2C=C[C@H](OC(C)=O)[C@@H](COC(C)=O)O2)[C@@H](CO)O1 -1.21, C[C@@H]1CC[C@@H](C(=O)O)N[C@H]1c1cccc(N2CCOCC2)c1 -0.974, CC(=O)OC[C@H]1O[C@H](CC=NOC[C@@H](O)COCc2ccco2)C=C[C@@H]1OC(C)=O -0.729, CC(CCN1CCc2nc(-c3ccccc3)c(-c3ccccc3)cc2C1)=NO[C@H](C)c1cn([C@H](CO)Cc2ccccc2)nn1 0.987, CCOC(=O)CCN1C(=O)[C@H]2[C@H]3[C@H](O)[C@H](O)CC(=NNC(=O)OCc4ccc(OC)cc4)[C@H]3CC[C@H]2C1=O 0.523, CC(=O)OC[C@H]1O[C@@H](ON=C(C)CCC(=O)OC[C@H]2O[C@H](C#Cc3ccccc3)C=C[C@@H]2Oc2ccc(C)cc2)[C@H](OC(C)=O)[C@@H](OC(C)=O)[C@@H]1OC(C)=O 2.19, O=C1CCCC=C1C(O)c1ccc([N+](=O)[O-])cc1 (configuration not stated) -0.706

Test: forskolin-driven CRE-LacZ activity in PC12 – cell-based, CRE-LacZ reporter, forskolin-stimulated, primary screen (AID 1146);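 further: PC12 cells with 6xCRE LacZ reporter stimulated by forskolin 10 µM; beta-galactosidase reporter signal reflecting CREB driven transcription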
Details: luminescence, 4.5 h, higher = more signal, called active from +8 up or from −8 down

z-score, inactive:
CCOC(=O)[C@H](Cc1ccccc1)NC(=O)CCC1CC(OC(=O)NCc2ccc3c(c2)OCO3)CC2(CCCC(COC(=O)NCCOC)O2)O1 (some centres not stated) 0.59, CCOC(=O)[C@H](Cc1ccccc1)NC(=O)CCC1CC(OC(=O)NCc2ccc3c(c2)OCO3)CC2(CCCC(COC(=O)NCCCN3CCCC3=O)O2)O1 (some centres not stated) -0.257, COC(=O)[C@H](C)NC(=O)CCC1CC(OC(=O)NCCc2ccc(F)cc2)CC2(CCCC(COC(=O)NCCOc3ccccc3)O2)O1 (some centres not stated) -0.501, O=C1CCCC=C1C(O)C1CCCCC1 (configuration not stated) 0.85, CCOC(=O)NN=C1C[C@@H](O)[C@@H](O)[C@@H]2[C@@H]3C(=O)N(c4ccc(F)cc4F)C(=O)[C@@H]3CC[C@H]12 0.409, CC(=O)OC[C@H]1O[C@H](CC=NO[C@@H](C)c2cc(-c3c(C)cc(C)cc3C)no2)C=C[C@@H]1OC(C)=O 0.481, CCOC(=O)CCN1C(=O)[C@H]2[C@H]3[C@H](O)[C@H](O)CC(=NO[C@@H]4O[C@H](CO)[C@@H](O)[C@H](O)[C@H]4O)[C@H]3CC[C@H]2C1=O 0.497, CCOC(=O)[C@H](CC(C)C)NC(=O)CCC1CC(OC(=O)NCCc2ccc(F)cc2)CC2(CCCC(COC(=O)NCc3cccc(C(F)(F)F)c3)O2)O1 (some centres not stated) 0.257, C[C@H]1CC[C@@H](C(=O)O)N[C@@H]1c1cccc(N2CCCC2=O)c1 -1.1, CC(=O)OC[C@H]1O[C@@H](ON=C2[C@H]3CCn4c(=O)n(-c5ccccc5)c(=O)n4[C@H]3[C@H](O)[C@@H]3O[C@H]23)[C@H](OC(C)=O)[C@@H](OC(C)=O)[C@@H]1OC(C)=O 0.265, CCOC(=O)[C@H](CC(C)C)NC(=O)CCC1CC(OC(=O)NCCc2ccc(F)cc2)CC2(CCCC(COC(=O)NCCCN3CCCC3=O)O2)O1 (some centres not stated) 0.319, CC(CCC(=O)OC[C@H]1O[C@H](C#Cc2ccccc2)C=C[C@@H]1Oc1ccc(C)cc1)=NOC[C@@H](C)[C@H](OCc1ccccc1)C(C)C 0.778, CCOC(=O)[C@H](Cc1ccccc1)NC(=O)CCC1CC(OC(=O)NCc2cccc3ccccc23)CC2(CCCC(COC(=O)NCCc3ccccc3OC)O2)O1 (some centres not stated) -0.745, COC(=O)[C@H](C)NC(=O)CCC1CC(OC(=O)NCCc2ccc(F)cc2)CC2(CCCC(COC(=O)NCCc3ccccc3OC)O2)O1 (some centres not stated) 0.0825, CCOC(=O)NN=C1C[C@@H](O)[C@@H](O)[C@@H]2[C@@H]3C(=O)N(C[C@@H]4CCCO4)C(=O)[C@@H]3CC[C@H]12 -0.0875, CON=C1c2cc(OC)ccc2O[C@H](c2cccc(OC)c2)[C@H]1O -0.206, COC(=O)[C@H](C)NC(=O)CCC1CC(OC(=O)NCc2ccc3c(c2)OCO3)CC2(CCCC(COC(=O)NCCC(C)C)O2)O1 (some centres not stated) -1.22
